FECH block: inhibitors of human ferrochelatase. purified FECH, Ni-mesoporphyrin absorbance 550 nm. calls only at 10 µM (by protocol). 20,000 tested, 3.3% active;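 active = enzyme reaction rate more than 3 SD below the solvent-only control wells on the same plate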;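 also: lower slope than DMSO wells means FECH inhibition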
Target sequence (P22830 whole entry, looked up): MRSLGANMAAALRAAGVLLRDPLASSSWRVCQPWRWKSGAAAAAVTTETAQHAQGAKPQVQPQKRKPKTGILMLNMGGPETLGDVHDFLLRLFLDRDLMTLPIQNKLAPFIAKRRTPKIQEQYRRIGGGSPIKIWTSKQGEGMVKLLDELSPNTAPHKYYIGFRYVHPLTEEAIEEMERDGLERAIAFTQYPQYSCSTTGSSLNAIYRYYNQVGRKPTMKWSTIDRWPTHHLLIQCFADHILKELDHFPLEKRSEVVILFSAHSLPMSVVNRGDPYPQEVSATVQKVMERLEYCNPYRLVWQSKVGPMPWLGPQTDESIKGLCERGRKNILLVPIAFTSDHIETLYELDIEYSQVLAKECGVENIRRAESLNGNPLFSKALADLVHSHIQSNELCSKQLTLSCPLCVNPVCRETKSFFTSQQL
Large screens that a line does not name were inactive. This excerpt belongs to a sample that is enriched for hits.

Cc1cc(C)cc(NC(=O)CN2CCN(Cc3ccc(F)cc3Cl)S2(=O)=O)c1	none
Cc1cc(C)n(CCC(=O)NCCc2ccc(S(N)(=O)=O)cc2)n1	none
Cc1cnc(Cn2cnc(-c3ccccc3)c2-c2ccccc2C(=O)O)cn1	none
CCc1ccc(NS(=O)(=O)c2ccc(N)c(S(N)(=O)=O)c2)cc1	FECH block active
C=CCn1cc(CN[C@H](C)c2cccc(OC)c2)c(C)n1	FECH block active
CCCn1cnc2nc(CSc3ccccc3NC(=O)c3ccc(Cl)cc3)cc(=O)n21	FECH block active
O=c1[nH]nc(C2CC2)n1Cc1ccc(Cl)cc1Cl	FECH block active
CCc1ccc(NS(=O)(=O)c2ccc(C(=O)N(C)C)s2)cc1	none
Fc1cccc(F)c1CCC1CCCN(CCc2ccccn2)C1 (centres undefined)	none
CCCCNC(=O)c1ccc(CN2C(=O)CCn3nc(-c4ccccc4)cc32)cc1	none
CCOC(=O)c1c(C)oc2ncnc(NCCc3ccc(S(N)(=O)=O)cc3)c12	none
O=C1C[C@H]2CC[C@@H](CN1)N2C(=O)C1CCN(C(=O)Cc2ccccc2)CC1	none
Cc1nnnn1-c1ccc(Cc2n[nH]c(Cc3ccccc3)n2)cc1	FECH block active
O=C(Nc1nc2n(n1)C(c1ccc(F)cc1)C=C(c1ccc(Cl)cc1)N2)c1ccccc1 (centres undefined)	none
CC(C)OCCCNc1nc(Nc2ccc(F)cc2)c2cnn(-c3ccccc3)c2n1	none
CCOC(=O)N1CCN(c2nc(C)ncc2CC)CC1	none
c1ccc2c3c([nH]c2c1)CCN(c1cc(N2CCOCC2)ncn1)C3	none
Cc1ccc(C)c(OCCN(C)C(=O)c2cc3ncc(CCO)cn3n2)c1	FECH block active
Cc1cccn2c(CNC(=O)CCC(=O)NC3CCCC3)cnc12	none
CCc1cc(Sc2ccccc2NC(=O)c2cccc(C)c2)n2ncnc2n1	none
CCOC(=O)c1ccccc1NC(=O)CN1CCN(Cc2ccccc2C)S1(=O)=O	none
c1ccc(CN(Cc2nccs2)Cc2cccn2-c2nccs2)cc1	none
Cc1ccc(NC(=O)CC(=O)NCCSc2nccn2C)c(C)c1	none
Cc1ccccc1CN(c1nc2nc(C)c(Cl)c(C)n2n1)S(=O)(=O)c1ccccc1	none
Cc1cccc(N2CCN(c3ncc(NS(=O)(=O)c4ccccc4C)cc3C(=O)O)CC2C)c1 (centres undefined)	none
CC(C)C(=O)Nc1nc2n(n1)C(c1ccccc1Cl)C=C(c1ccc(Cl)cc1)N2 (centres undefined)	none
COc1ccccc1CNC(=O)c1nc[nH]c1C(=O)NCc1cccnc1	FECH block active
Cn1c(CCc2ccccc2NC(=O)C2CCCN(S(=O)(=O)N3CCCC3)C2)nc2ccccc21 (centres undefined)	none
CCCNC(=O)c1[nH]cnc1C(=O)NC1CCCC1	none
Cc1cccnc1NCCNC(=O)c1cccc2ccnn12	none
Cc1cccc(C(=O)Nc2nc3n(n2)C(c2ccc(Cl)cc2)C=C(c2ccccc2)N3)c1 (centres undefined)	FECH block active
CC(=O)NCCc1cn(-c2ccc3c(c2)CCCN3C(C)=O)cn1	none
CCCCC1CCC(C(=O)Nc2cc(C)nn2-c2ncnc3c2cnn3-c2ccc(C)cc2C)CC1 (centres undefined)	none
Fc1ccc(N2CCN(c3nc(Nc4cccc(Cl)c4)c4cnn(-c5ccccc5)c4n3)CC2)cc1	none
Cc1cc(C)cc(NS(=O)(=O)c2ccc3c(c2)CCN3C(=O)CCC(=O)N2CCOCC2)c1	none
CCCC(=O)Nc1cccc(C(=O)N[C@H](C)c2cccc(OC)c2)c1	none
CCc1ccc(NS(=O)(=O)c2ccc3c(c2)C(=O)NC3)cc1	none
COc1ccc(-c2cc(C(=O)Nc3ccc(C)cc3C)[nH]n2)cc1S(N)(=O)=O	none
O=C(NCCCN1CCN(c2ccc(F)cc2)CC1)C1CCCN1c1nnc(N2CCCC2=O)s1 (centres undefined)	FECH block active
COc1cccc(C(=O)Nc2cc(C)nn2-c2ncnc3c2cnn3-c2cccc(C)c2C)c1	none
CCc1oc(C(=O)N2CC=CC2CC)cc1CN1CCCC1 (centres undefined)	none
CN(CCNC(=O)C1CCN(c2ncnc3c2nc2n3CCCCC2)CC1)C1CCCCC1	none
Cc1cccc(-c2cc(N3CCN(C(=O)NC(C)(C)C)CC3)ncn2)c1	none
COC(=O)c1ccccc1NC(=O)N1CCC2(CC1)CNC(=O)C2	none
CC(C)NC(=O)CN1c2ccc(Br)cc2-c2ccccc2S1(=O)=O	FECH block active
COC(=O)C1CCCCN1Cc1nnc(CC2CCNCC2)n1C (centres undefined)	none
CCCc1c(C)nc2ncnn2c1Sc1ccccc1NC(=O)c1ccccc1	FECH block active
Cc1ccccc1OCC(=O)Nc1ccccc1Sc1c(C)c(C)nc2ncnn12	FECH block active
CCCc1c(C)nc2ncnn2c1Sc1ccccc1NC(=O)c1ccco1	none
COc1ccc(CNC(=O)C2CCCN2c2nnc(N3CCCC3=O)s2)cc1OC (centres undefined)	FECH block active
Cc1ccc(Cl)c(C(=O)N(C)Cc2cnc3ccccc3c2)c1	none
Cc1ccc(NS(=O)(=O)c2ccc(N)c(S(N)(=O)=O)c2)cc1	FECH block active
CN(C)S(=O)(=O)NCc1nc2cccnc2n1C1CCCCC1	none
Cc1ccc(C(=O)Nc2nc3n(n2)C(c2ccc(F)cc2)C=C(c2ccccc2)N3)cc1 (centres undefined)	none
O=C(CN1CCN(Cc2ccc(F)cc2Cl)S1(=O)=O)Nc1cccc(F)c1	none
COc1ccc(C)cc1NC(=O)CN1c2ccc(Br)cc2-c2ccccc2S1(=O)=O	FECH block active
COc1ccc(S(=O)(=O)Nc2cnc(N3CC=C(c4ccccc4C)CC3)c(C(=O)O)c2)cc1	none
Cc1ccc(C)c(NS(=O)(=O)c2ccc(N)c(S(N)(=O)=O)c2)c1	FECH block active
Cc1ccc(NC(=O)c2ccccc2C)cc1OCc1cc(=O)n2cccc(C)c2n1	none
CCC(C(=O)Nc1ccc(Nc2nc(C)cc(Nc3ccc(C)cc3)n2)cc1)c1ccccc1 (centres undefined)	none
Cc1cccc(N2CCN(c3ncc(NS(=O)(=O)c4ccc(F)cc4)cc3C(=O)O)CC2C)c1 (centres undefined)	none
CC1CN(Cc2ccccc2)c2ccccc2NC1=O (centres undefined)	none
CC(C)CN(CC(C)C)c1ncc(NS(=O)(=O)c2ccc(Br)cc2)cc1C(=O)O	none
CC(C)C(NC(=O)c1ccccc1C(F)(F)F)C1=CCCN(C)C1 (centres undefined)	none
Cc1ccc(-n2ncc3c(-n4nc(C)cc4NC(=O)C4CCCC4)ncnc32)c(C)c1	FECH block active
CCC#CCn1nc(C2CCNCC2)n(Cc2ccccc2)c1=O	none
COc1ccc(S(N)(=O)=O)cc1-c1noc(C(C)(C)C)n1	none
COc1cccc(CN(C(=O)c2cc(=O)[nH]c3ccccc23)C2CC2)c1	none
COc1ccc(NC(=O)CN2CCCN(Cc3ccc(C)cc3)S2(=O)=O)cc1OC	none
COc1ccc(C(=O)Nc2ccc(C)c(OCc3cc(=O)n4cccc(C)c4n3)c2)cc1	none
CCCc1c(C)nc2ncnn2c1Sc1ccccc1NC(=O)c1ccc(F)cc1	none
COc1ccc(Cl)cc1-n1nc(C(C)C)nc1Cc1cnc(C)[nH]c1=O	none
Cc1cccc(C(=O)Nc2ccccc2Sc2c(C)c(C)nc3ncnn23)c1	FECH block active
CC(=O)Nc1nc2n(n1)C(c1ccc(Cl)cc1)C=C(c1ccc(Cl)cc1)N2 (centres undefined)	none
CC1CCN(c2nc(Nc3cccc(Cl)c3)c3cnn(-c4ccccc4)c3n2)CC1	none
CCC(CC)n1ncc(C)c1NC(=O)c1cc(Cl)ccc1C	none
